Measurements published in PubChem BioAssay (NCI).
Several values for one entry are separate records, joined by “and”; a condition that tells them apart may be missing. Identical values can stand only once. This is part of a sample that, as a whole, favours compounds with a hit. Of some 79,000 tested, about 15% had one in any assay. Cut-off read from the data, not from the text of the source: active = growth inhibition above about 70%; inactive = the rest.

Legend:
[1] = NCI Yeast Anticancer Drug Screen. Data for the rad50 strain (AID 155);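 note: 0% = growth of vehicle-only cultures of the same strain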; details: S. cerevisiae rad50 strain growth inhibition, active compounds read high; at 50.0 µM unless noted
Summary of the method: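 DNA repair mutant yeast, compound exposure, growth read-out; inhibition is taken relative to vehicle.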

[2] = NCI Yeast Anticancer Drug Screen. Data for the mec2-1 strain (AID 157); details: S. cerevisiae mec2-1 strain, active compounds read high; at 50.0 µM unless noted
Summary of the method: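 Cells of the genetically defined mec2-1 yeast strain are incubated with test compound. Inhibition of growth is calculated against vehicle-treated controls.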

[3] = NCI Yeast Anticancer Drug Screen. Data for the sgs1 mgt1 strain (AID 161);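 note: 0% = growth of cultures given vehicle only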; details: S. cerevisiae sgs1 mgt1 strain, active compounds read high; at 50.0 µM unless noted
Summary of the method: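 Mutant yeast exposed to compound; growth scored against vehicle-only wells.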

[4] = NCI Yeast Anticancer Drug Screen. Data for the cln2 rad14 strain (AID 165);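 note: 0% = growth equal to vehicle treated cultures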; details: S. cerevisiae cln2 rad14 strain, active compounds read high; at 50.0 µM unless noted
Summary of the method: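 The screen exposed genetically defined yeast (cln2 rad14) to test compounds and scored growth inhibition relative to vehicle-treated controls.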

[5] = NCI Yeast Anticancer Drug Screen. Data for the bub3 strain (AID 167); details: S. cerevisiae bub3 mutant strain, active compounds read high; at 50.0 µM unless noted
Summary of the method: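 In this screen, a yeast mutant lacking normal mitotic checkpoint function is challenged with compound. Relative growth versus vehicle gives the inhibition value.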

[6] = NCI Yeast Anticancer Drug Screen. Data for the mlh1 rad18 strain (AID 175); details: S. cerevisiae mlh1 rad18 strain growth inhibition, active compounds read high; at 50.0 µM unless noted
Summary of the method: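 Compound-treated yeast growth, normalised to vehicle controls. Strain bears defined DNA repair mutations.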

Measured: growth inhibition

O=C1CCCNC(=O)N1
inactive: [1] -11.2% | [2] 20.1% | [3] -19.3% | [4] 4.35% | [5] 1.95% | [6] -5.3%

O=C1OC(C(O)C(O)CO)C(O)=C1O (centres undefined)
inactive: [1] 16.8% and 0.95% | [2] 3.7% and 13.8% | [3] -11.3% and -13.8% | [4] 4.25% and -8.15% | [5] 2.75% and -8.6% | [6] 19.7% and 6.2%

Cc1ccc(C)c(NC(=O)Nc2ccccc2)c1
inactive: [1] 3.3% | [2] 4.25% | [3] -7.2% | [4] -25.1% | [5] 0.35% | [6] 1%

COc1ccc2occ(CCC(=O)O)c2c1
inactive: [1] 6.4% | [2] -0.75% | [3] -2.25% | [4] -25.9% | [5] -1.1% | [6] 6.9%

CC1CCCCN1C(=O)Nc1ccc(Cl)cc1[N+](=O)[O-] (centres undefined)
inactive: [1] 9.3% | [2] 44.2% | [3] 29.6% | [4] -15.6% | [5] 64.3% | [6] 42.4%

O=C(/C(=C1\SS/C(=C(/C(=O)c2ccccc2)c2ccccc2)S1)c1ccccc1)c1ccccc1
inactive: [1] 34.6% | [2] 14.6% | [3] 17.7% | [4] 7.3% | [5] 5.75% | [6] 6.45%

CCN(CCN1CCCCC1)c1ccccn1
inactive: [1] 11% | [2] 1.3% | [3] 11.4% | [4] -35.7% | [5] 7.45% | [6] -10.9%

O=S(=O)(/C(=C\c1ccccc1)c1ccccc1)c1ccccc1
inactive: [1] -4.8% | [2] -12.4% | [3] -12.8% | [4] -17.7% | [5] -4.5% | [6] -6.65%

O=C(O)c1cscc1Cc1cccs1
inactive: [1] 0.05% | [2] -13.7% | [3] -43.6% | [4] -30.6% | [5] -76% | [6] 13.7%

CC1OC(n2cnc3c(NC(=O)c4ccccc4)ncnc32)C(O)C2OC12 (centres undefined)
inactive: [1] -1.15% | [2] -3.05% | [3] 8.75% | [4] 13.4% | [5] 2.95% | [6] 14.8%

CCC(=O)c1cccc2cccc(C(c3ccccc3)c3ccccc3)c12
inactive: [1] 1.85% | [2] 14.4% | [3] 6.35% | [4] -7.05% | [5] 8.7% | [6] -19.6%

CC(=O)N1C(=O)CC23c4cccc([N+](=O)[O-])c4C(=O)N2CCCN13 (centres undefined)
inactive: [1] 8.8% | [2] 0.35% | [3] 0.9% | [4] 10.6% | [5] -21.8% | [6] 17.4%

CCCCN(CCCC)CCCC(O)c1c2ccccc2nc2ccccc12 (centres undefined)
inactive: [1] -3.55% | [2] -5.95% | [3] 7.6% | [4] -13.9% | [5] 1.4% | [6] 12.6%

Nc1cc([N+](=O)[O-])ccc1C(=O)O
inactive: [1] 15.2% | [2] 0.05% | [3] -11.4% | [4] -3.1% | [5] 2.65% | [6] -14.3%

COC(=O)CCC1(C)C2CCC1(C)/C(=N/O)C2 (centres undefined)
inactive: [1] -10.2% | [2] 3.15% | [3] 2.35% | [4] 0.45% | [5] -21.1% | [6] 6.7%

COc1ccc(CNC(=O)CC(C)=O)cc1
inactive: [1] -6.7% | [2] -17.5% | [3] 3.35% | [4] 7.25% | [5] 13% | [6] 0.95%

CCCCCP(=O)(O)O.[Cu+2]
inactive: [1] -41.4% | [2] -39.6% | [3] -9.9% | [4] -40% | [5] -31.6% | [6] -14.2%

COc1cc(/C=C/C(=O)O)ccc1O
inactive: [1] -6.1% | [2] -17.1% | [3] 16.1% | [4] -48% | [5] -12.3% | [6] 17.6%

Cn1c(=O)c(C(=O)Nc2nc(C34CC5CC(CC(C5)C3)C4)cs2)c(O)c2ccccc21
inactive: [1] -27.8% | [2] -28.6% | [3] -5.7% | [4] 11.1% | [5] -10% | [6] -30.6%

Cc1ccc(C(=O)c2ccc([N+](=O)[O-])cc2)cc1
inactive: [1] -21.1% | [2] -20.4% | [3] -34.5% | [4] -50% | [5] 8.3% | [6] -41.1%

COc1nc(NC2OC(CO)C(O)C(O)C2O)c(C(=O)CCl)c(=O)n1C (centres undefined)
inactive: [1] 3.9% | [2] 4.2% | [3] -15.8% | [4] -7.45% | [5] -3.4% | [6] 4.05%

CC1CCCCN1Cc1ccccc1COC(=O)c1ccc([N+](=O)[O-])cc1Cl (centres undefined)
inactive: [1] 41.1% | [2] 30.4% | [3] 49.9% | [4] 8.85% | [5] 21.4% | [6] -3.6%

COc1cc(Cc2nccc3cc(OC)c(OC)cc23)c(C(C)=O)cc1OC
inactive: [1] 21.9% | [2] -22.9% | [3] 19.1% | [4] 14.1% | [5] 22% | [6] 22.4%

CCOC(=O)CSc1nc(-c2ccccc2)c(C#N)c(=O)[nH]1
inactive: [1] 3.05% | [2] 1.2% | [3] -5.4% | [4] 13.2% | [5] 2.6% | [6] -61%

COc1ccc(N(C(=O)NCCO)c2ccccc2)cc1
inactive: [1] -3.75% | [2] -15.8% | [3] 14.9% | [4] 14.6% | [5] -2.3% | [6] 26.7%

O=[N+]([O-])c1cccc(SSc2cccc([N+](=O)[O-])c2)c1
inactive: [1] 0.45% and -34.8% | [2] -16.1% and -57% | [3] -1.8% and -61.9% | [4] -2.95% and -12.7% | [5] -3.1% and -35.6% | [6] -1.3% and -65.8%

COC1=C2CC(C)CC(OC)C(O)C(C)/C=C(\C)C(OC(N)=O)C(OC)/C=C\C=C(/C)C(=O)NC(=C(/C=N/N(C)C)C1=O)C2=O (centres undefined)
inactive: [1] -11.3% | [2] -63.5% | [3] -35% | [4] 3.5% | [5] -16.9% | [6] -25.8%

CCOC(=O)/N=N/C(C)(C)OC(C)=O
inactive: [1] -10.5% | [2] 9.25% | [3] -8.1% | [4] -39.7% | [5] -20.4% | [6] -21.1%

O=S(=O)(NCCSSCCNS(=O)(=O)c1ccccc1)c1ccccc1
inactive: [1] 45% | [2] 17.5% | [3] 51.6% | [4] 16.6% | [5] 23.6% | [6] 34.7%

N#Cc1cccc2c1Nc1ccccc1S2
inactive: [1] -9.75% | [2] -21.8% | [3] -10.7% | [4] 8.8% | [5] 5.9% | [6] -19.9%

O=C(CCCN1CCC2(CC1)C(=NC1CCCCC1)NC(=O)N2c1ccccc1)c1ccc(F)cc1
inactive: [1] -10.8% | [2] -3.6% | [3] -3% | [4] 3.45% | [5] 13.7% | [6] -6.85%

CC(CCC#CC(=O)O)OC1CCCCO1 (centres undefined)
inactive: [1] -14.9% | [2] -33% | [3] -2.05% | [4] 2.95% | [5] -15.1% | [6] -14.2%

O=C1[C@H]2ON(c3ccccc3)C(c3ccccc3)[C@H]2C(=O)N1c1ccc(Cc2ccc(N3C(=O)[C@@H]4ON(c5ccccc5)C(c5ccccc5)[C@@H]4C3=O)cc2)cc1 (some centres undefined)
inactive: [1] 3.1% | [2] 3.45% | [3] 12.6% | [4] 21.5% | [5] 26.5% | [6] 11.8%

CCOC(=O)NC(=S)c1ccc[nH]1
inactive: [1] -10.7% | [2] -42.2% | [3] 0.2% | [4] 4.6% | [5] -36.8% | [6] -20.2%

Cc1ccc(NC(=O)Oc2ccc(-c3ccccc3)cc2Br)c(Br)c1
inactive: [1] 52.1% | [2] 58% | [3] 54.6% | [4] 40% | [5] 51.9% | [6] 53.7%

CC1(C)CCC2=C(O1)C(=O)c1ccccc1C2=O
inactive: [1] 13.8% | [2] -3.45% | [3] 29.6% | [4] 3.35% | [5] 35.8% | [6] 18%

CC1=NC(=Cc2cc(Br)cc(Br)c2)C(=O)N1n1c(-c2ccccc2)nc2ccccc2c1=O
inactive: [1] -13.2% | [2] -15.8% | [3] -1.65% | [4] 0.95% | [5] -24.7% | [6] 2.7%

COc1cc(C)cc(C(=O)O)c1
inactive: [1] -1.85% | [2] -3.5% | [3] 7.3% | [4] -52.4% | [5] -10% | [6] -2.7%

O=C(NC12CC3CC(CC(C3)C1)C2)C(=O)c1c[nH]c2ccc([N+](=O)[O-])cc12
inactive: [1] -17.4% | [2] -25.1% | [3] -50.6% | [4] -9.85% | [5] -15.1% | [6] -31.9%
